Source: PubChem
Most compounds without a hit are left out; they make up all but 0.96% or so of the library.
TRPML1 ag: activates the human TRPML1 channel | Q9GZU1 | TRPML1-expressing cells, Ca2+ dye fluorescence, FDSS | activation, % (concentration not given with the values) | 410,000 compounds, 0.12% hits; in the data active = activation above about 50%; inconclusive = mostly about 30% to 49%
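Cells: TRPML1-DL, 1X Tet inducer, ~16 h at 37 degrees C/5% CO2. Dye: ABD Ca8 no-wash + quencher, 45-90 min RT. Read: 10 s baseline, compound add, 110 s agonist phase; 54-4 EC80 (4uM final), 110 s antagonist phase.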
TRHR enhancer: allosteric enhancers of human TRH receptor. P34981. TRHR cells, fluo-8 calcium fluorescence, EC20 TRH enhancement. enhancement, % at 2 µM. 360,000 compounds, 0.66% hits. AID 493056; in the data active = enhancement above about 30%
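Enhancer read-out: after compound pinning and an initial kinetic agonist-mode read, an EC20 of TRH (10 nM final) was injected and fluo-8 calcium signal (Ex 480/Em 530) followed at 1 s/cycle for 100 cycles in TRHR-expressing cells.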
TRPML1 inh: blocks the human TRPML1 channel; AID 624415; 390,000 compounds, 0.02% hits; activity change, negative = inhibition, % (concentration not given with the values); Q9GZU1; TRPML1-inducible cells, Ca2+ dye fluorescence, FDSS; stronger effect = lower value; inhibition of EC80 agonist-evoked calcium signal; in the data active = activity change below about -50%; inconclusive = between about -30% and that limit;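 also: stimulus is agonist 54-4 at its EC80 concentration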
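Calcium fluorescence in TRPML1-DL cells induced overnight with Tet: a 110 s read after compound pin addition, then a 110 s antagonist read after challenge with 54-4 at 4 uM final (EC80).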
TRHR ag: TRH receptor (human) agonism; P34981; TRHR cells, calcium flux fluo-8, FDSS agonist mode; activation, % at 2 µM; 360,000 compounds, 0.18% hits; in the data active = activation above about 30%
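Agonist-mode FDSS calcium read (Ex 480/Em 530, 1 s cycles) in 1536-well TRHR cells with fluo-8 dye, after 10-cycle baseline and 23 nL compound addition; TRH at EC20 (10 nM final) added afterwards for the enhancer phase.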
TRPV1 agonist: agonists of human vanilloid receptor 1 (TRPV1). TRPV1-expressing cells, Fluo-8 calcium influx, agonist mode. activation, % at 8.33 µM. 320,000 compounds, 0.19% hits. AID 540275; in the data active = activation above about 80%; inconclusive = between about 30% and that limit
Target sequence (Q8NER1 whole entry, looked up): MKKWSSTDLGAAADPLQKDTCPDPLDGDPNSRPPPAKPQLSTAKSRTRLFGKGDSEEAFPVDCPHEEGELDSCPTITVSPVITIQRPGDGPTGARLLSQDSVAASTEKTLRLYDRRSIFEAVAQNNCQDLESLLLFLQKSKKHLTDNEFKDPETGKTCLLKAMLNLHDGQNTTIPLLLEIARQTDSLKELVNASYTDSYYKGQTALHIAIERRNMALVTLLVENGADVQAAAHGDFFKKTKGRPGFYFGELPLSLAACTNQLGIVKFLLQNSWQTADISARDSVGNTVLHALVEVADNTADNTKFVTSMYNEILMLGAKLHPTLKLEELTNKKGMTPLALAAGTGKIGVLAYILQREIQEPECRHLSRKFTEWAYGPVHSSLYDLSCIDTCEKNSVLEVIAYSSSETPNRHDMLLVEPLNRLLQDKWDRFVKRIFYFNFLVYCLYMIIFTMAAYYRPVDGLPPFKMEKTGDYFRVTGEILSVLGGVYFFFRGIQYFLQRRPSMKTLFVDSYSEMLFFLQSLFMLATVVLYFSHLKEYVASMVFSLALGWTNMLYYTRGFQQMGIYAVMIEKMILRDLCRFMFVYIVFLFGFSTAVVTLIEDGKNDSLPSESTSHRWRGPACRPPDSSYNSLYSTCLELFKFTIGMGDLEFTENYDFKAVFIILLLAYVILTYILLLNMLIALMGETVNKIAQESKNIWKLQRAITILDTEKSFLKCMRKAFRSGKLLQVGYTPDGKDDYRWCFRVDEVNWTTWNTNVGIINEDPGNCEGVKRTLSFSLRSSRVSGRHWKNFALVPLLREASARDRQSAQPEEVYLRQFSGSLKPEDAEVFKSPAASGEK
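TRPV1-expressing cells were cultured overnight at 35.5C and loaded with Fluo-8 calcium dye for 40 to 90 min at room temperature. After a 10 s baseline, compound was added and calcium influx was read kinetically for 3 min (ex 480/em 520 nm).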
TRPV1 PAM: potentiators of human vanilloid receptor 1 (TRPV1). Q8NER1. TRPV1-expressing cells, Fluo-8 calcium influx, capsaicin EC20 potentiation. potentiation, % at 8.33 µM. 320,000 compounds, 0.02% hits; in the data active = potentiation above about 80%; inconclusive = between about 30% and that limit
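Fluo-8 calcium influx in TRPV1-expressing cells, kinetic read (ex 480/em 520 nm). Compound added and read 3 min for agonist activity, followed by capsaicin at EC20 final and 2 min further read for enhancement.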
Numbers stand for hits; . = inactive; ? = inconclusive; / = not tested or not shown.

SMILES | TRPML1 ag | TRHR enhancer | TRPML1 inh | TRHR ag | TRPV1 agonist | TRPV1 PAM
Cc1ccc(-c2csc(NC(=O)CN3CCOCC3)n2)cc1C | . | . | . | . | 95 | .
C=C(NNC(C)=O)c1ccc(O)cc1 | . | / | / | / | / | /
O=C(Nc1ccc(N2CCCCCC2)cc1)c1cccc(S(=O)(=O)N2CCOCC2)c1 | . | . | . | . | 87 | .
O=C(Nc1cccc2cccnc12)OC(Cl)(Cl)Cl | . | . | . | . | . | .
CC(C)c1ccc(CNC(=O)C(=O)NCCCn2ccnc2)cc1 | . | 32 | . | . | . | .
Cc1ccc(NS(=O)(=O)c2ccccc2)c(C)c1 | . | . | . | . | . | .
Cc1nn(-c2ccccc2)nc1C(=O)Nc1ccc2[nH]ncc2c1 | . | . | . | . | 91 | .
COc1ccc(C(=O)Nc2nnc(CC(=O)N/N=C/c3ccc(O)cc3O)s2)cc1 | / | . | / | 52 | ? | .
c1coc(CNc2ncnc3c2nc2n3CCCC2)c1 | . | / | / | / | / | /
COc1cc(-c2noc(C)c2C#CCCN2C(=O)c3ccccc3C2=O)cc(OC)c1OC | . | / | / | / | / | /
CC(C)NCC(O)c1ccc(O)c(O)c1 (stereo not given) | . | 36 | . | . | . | .
COc1ccc(N=c2nc(-c3ccc(C)cc3)n(-c3ccccc3)s2)cc1 | . | / | / | / | / | /
CC[N+](C)(C)c1ccc(/C=C/c2ccc3ccccc3n2)cc1 | . | / | / | / | / | /
O=C(O)c1cccc(S(=O)(=O)N2CCN(S(=O)(=O)c3ccc4c(c3)OCCO4)CC2)c1 | / | . | / | . | / | /
CC(C)(C)c1cc(NC(=O)c2cccc(S(=O)(=O)N3CCOCC3)c2)no1 | . | . | . | . | 80 | .
CCn1cc(C(=O)NCCc2ccccc2)c(=O)c2cc(S(=O)(=O)N3CCCC3)ccc21 | . | . | . | . | 96 | .
C=CCN1CC(C(=O)N2CCC(Cc3ccc(Cl)cc3)(C(=O)OCC)CC2)CC1=O (stereo not given) | . | 30 | . | . | . | .
Cc1ccc(CNC(=O)COC(=O)c2ccccc2OCC(=O)Nc2ccc(Br)cc2)cc1 | . | / | / | / | / | /
C=CCNC(=O)c1cnn2c1NC(=C)C=C2C | . | / | / | / | / | /
O=C(CCCN1C(=O)c2ccccc2C1=O)N1CCOCC1 | . | 33 | . | . | . | .
Cc1cc(C)c(C)c(S(=O)(=O)N2CCN(S(=O)(=O)c3ccc4c(c3)OCCO4)CC2)c1C | / | . | / | . | / | /
Cc1nnc(SCCn2c(N3CCCCCC3)nc3c2c(=O)[nH]c(=O)n3C)s1 | . | . | . | . | . | .
O=C(Nc1ccccc1)c1ccc(-c2ccccc2Cl)o1 | . | . | . | . | ? | .
CCC(=NNC(=O)c1ccc2c(c1)nc(C)n2CC)c1cc(F)ccc1O | . | / | . | / | / | /
O=C(Nc1nc2ccc(F)cc2s1)C1CC(=O)N(c2ccc3c(c2)OCCO3)C1 (stereo not given) | . | . | . | . | . | .
SMILES | TRPML1 ag | TRHR enhancer | TRPML1 inh | TRHR ag | TRPV1 agonist | TRPV1 PAM
CCN1C(=S)SC(=O)C1=C1C=C(C)N(Cc2ccco2)C(C)=C1 | 59 | . | . | . | . | .
CC(C)c1cccc(NC(=O)COC(=O)c2ccccc2OCc2cccc(Br)c2)c1 | . | / | / | / | / | /
Cc1ccc(OCC(=O)Nc2ccc(O)c(-c3nc4cc(C)c(C)cc4o3)c2)cc1 | . | / | / | / | / | /
COC(=O)c1ccc(N=C2SCC(=O)N2C)cc1 | . | 37 | . | . | . | .
CC(C)S(=O)(=O)N1CCN(c2nc(-c3cccs3)nc3ccccc23)CC1 | . | / | / | / | / | /
CCN(CC)S(=O)(=O)c1ccc(NC(=O)CSc2nnc3c(n2)[nH]c2ccccc23)cc1 | . | / | / | / | / | /
CNc1c(Br)cc(C(O)C2=CCc3ccccc32)cc1Br (stereo not given) | . | / | / | / | / | /
Cc1ccc(Cn2cnc3c(cnn3C(C)(C)C)c2=O)cc1F | . | / | . | / | / | /
COc1ccccc1C(c1nnnn1CCc1ccccc1)N1CCN(c2ccccc2)CC1 (stereo not given) | . | . | . | . | . | .
CC(C)CC(=O)OC1C(N2CCOCC2)c2c(ccc(/C=C/C(=O)N3CCOCC3)c2O)OC1(C)C (stereo not given) | . | . | . | . | 81 | .
CC(NCc1ccccc1)C1COc2ccccc2O1 (stereo not given) | . | 31 | . | . | . | .
O=C1c2ccccc2C(=O)c2c1cccc2N(CCO)CCO | . | . | . | . | . | .
Cc1ccc(C)c(OCc2cc(C(=O)NC3CCN(Cc4ccccc4)CC3)no2)c1 | . | . | . | . | . | .
Cc1ccc(Oc2ccc(C(=O)NCc3ccncc3)cc2)cc1 | . | . | . | . | ? | .
CC1CCCCN1C(=O)c1cnn2c1NC(=C1CC1)C=C2C(F)F (stereo not given) | . | / | / | / | / | /
Cc1cccc(N2CCN(CC(=O)NCc3ccc(Cl)cc3)CC2)c1C | . | . | . | . | 83 | .
COc1ccc(-c2cn[nH]c2C)cc1 | . | 31 | . | . | . | .
CC(C)c1ccc(NC(=O)N2CCC(c3nc4ccccc4o3)CC2)cc1 | . | . | . | . | 97 | .
Cc1nnc(SCCn2c(N3CCN(C)CC3)nc3c2c(=O)[nH]c(=O)n3C)s1 | . | 41 | . | . | . | .
CCCCCCCCCCCCCCCC[n+]1ccc(C)c2ccccc21 | . | / | / | / | / | /
Nc1c(Br)cc(/C=C/c2ccnc3ccccc23)cc1Br | . | / | / | / | / | /
COC(=O)c1ccc(CSc2nc3ccc(S(N)(=O)=O)cc3[nH]2)cc1 | . | 36 | . | . | . | .
CCn1c(=O)c(C(=O)NNC(=O)c2ccccc2F)c(O)c2ccccc21 | . | . | . | 43 | . | .
Cc1ccc2c(c1)ncc[n+]2CC(=O)c1ccc(Cl)cc1Cl | . | / | / | / | / | /
Cn1cc(C2=C(c3ccc(Cl)cc3Cl)C(=O)NC2=O)c2ccccc21 | . | . | . | 48 | ? | .
SMILES | TRPML1 ag | TRHR enhancer | TRPML1 inh | TRHR ag | TRPV1 agonist | TRPV1 PAM
CCN(CC)c1ccc2cc(-c3nc(-c4ccccc4)no3)c(=O)oc2c1 | . | . | . | 55 | / | /
CC(C)(C)n1ncc2c(=O)n(Cc3cc(F)ccc3Cl)cnc21 | . | / | . | / | / | /
Cc1ccc(Nc2nnc(-c3cc4c(ccc5ccccc54)oc3=O)s2)cc1 | . | . | . | . | / | /
O=C(N/N=C/c1ccc(Cl)cc1Cl)c1ccncc1 | / | . | / | . | ? | .
CCOc1ccc(-c2nc(C#N)c(NC3CC3)o2)cc1 | . | 32 | . | . | . | .
S=C(NCCCc1cnc[nH]1)NCCCN(Cc1ccc(Cl)cc1)c1ncc(Br)cn1 | . | / | / | / | / | /
